We go through 63 compounds from PubChem BioAssay AID1851 (National Center for Advancing Translational Sciences (NCATS), 2009).

Each structure is given as a SMILES string. The campaign covered roughly 16,000 compounds. About 5,700 (36%) were called active. About 24% were inconclusive and are not listed. The list shows a part of the results. Unmarked numbers belong to inactive results. Calls come from the whole dose curve; as a rule, active = well fitted curve in the direction sought with a large enough effect; inconclusive = small, poorly fitted or top-dose-only effect, or effect the other way; inactive = no such curve, though single readings can be large or run the other way. Peptide text beside a SMILES is read from it.
% is set by controls: 0 for no effect and ±100 for the full control effect.

Cytochrome P450 1A2 (Homo sapiens), sequence (P05177 whole entry, looked up): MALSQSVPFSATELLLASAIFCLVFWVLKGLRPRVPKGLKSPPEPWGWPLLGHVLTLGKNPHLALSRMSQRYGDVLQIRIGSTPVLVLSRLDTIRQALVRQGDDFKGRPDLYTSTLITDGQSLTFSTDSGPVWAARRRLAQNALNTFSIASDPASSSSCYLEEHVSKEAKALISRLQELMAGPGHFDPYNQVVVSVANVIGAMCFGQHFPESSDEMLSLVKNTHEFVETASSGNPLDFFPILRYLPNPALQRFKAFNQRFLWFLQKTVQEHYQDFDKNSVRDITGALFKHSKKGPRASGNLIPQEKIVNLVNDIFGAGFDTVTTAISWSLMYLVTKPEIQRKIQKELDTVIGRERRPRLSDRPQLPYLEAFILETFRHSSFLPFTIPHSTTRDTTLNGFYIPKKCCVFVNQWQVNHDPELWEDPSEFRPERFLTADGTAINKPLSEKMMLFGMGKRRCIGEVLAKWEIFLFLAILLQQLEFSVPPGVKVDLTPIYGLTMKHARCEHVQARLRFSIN

This assay concerns the target Cytochrome P450 1A2 (Homo sapiens) (UniProt P05177). The assay can be described thus: Cytochrome panel assay with activity outcomes. The note with it: recombinant CYP, pro-luciferin dealkylation, luminescence, p450-cyp1a2; series mostly up to 57.1 µM; activity, negative = inhibition: at the top concentration.
As usually defined, the AC50 is the concentration giving half of the maximal activity seen. In the case of `Cc1cc(C)nc(SCC(=O)N/N=C\c2sccc2C)n1`, the AC50 is 12.6 µM (active).

Regarding `O=[N+]([O-])/C=C/c1cn(Cc2ccccc2)c2ccccc12`, the half-maximal activity concentration (AC50) is 3.55 µM (active).

Turning to `CC(C)CNC(=O)c1ccc(COc2ccc(Cl)cc2Cl)o1`, the AC50 was 14.1 µM (active).

On to `COc1ccc(CNc2ncncc2-c2ccc(N(C)C)cc2)c(OC)c1`, for which the concentration at half-maximal activity (AC50) was 0.631 µM (active).

`CCOC(=O)C1=C(C)C(c2ccccc2OC)NC(=S)N1` (stereo not drawn): the “activity, negative = inhibition” value is -18.8%.

Regarding `CCCCN(CC)S(=O)(=O)N1CCC(C(=O)NCCCN2CCOCC2)CC1`, the “activity, negative = inhibition” value is -0.621%.

Turning to `CC(=O)OC[C@@H]1O[C@@H](O/N=C2/C[C@@H](O)[C@@H](O)[C@@H]3[C@@H]4C(=O)N(C5CCCCC5)C(=O)[C@H]4CC[C@H]23)[C@H](OC(C)=O)[C@H](OC(C)=O)[C@@H]1OC(C)=O`, the activity, negative = inhibition was -1.1% [at 11.4 µM].

With `COCCn1c(Cc2ccccc2)nnc1SCc1nc2ccccc2c(=O)[nH]1`, the “activity, negative = inhibition” value is -4.28%.

`O=C(Nc1ccc(S(=O)(=O)N2CCOCC2)cc1)c1ccc(CN2CCc3ccccc3C2)cc1`: the “activity, negative = inhibition” value is -7.22%.

Turning to `COC(=O)C(CC(C)C)NC(=O)C(N)Cc1ccccc1` (stereo not drawn) (H-Phe-Leu-OMe; configuration not given here), the “activity, negative = inhibition” value is -8.26%.

As to `COCCNC(=O)c1ccc2c(c1)ncn2-c1ccc(F)c(F)c1`, the concentration at half-maximal activity (AC50) was 15.8 µM (active).

Turning to `Clc1ccccc1CSc1nnc(/C=C/c2ccccc2)o1`, the AC50 is 1.26 µM (active).

Take `COC(=O)[C@](C)(N)Cc1ccc(O)cc1`: the “activity, negative = inhibition” value is 2.42%.

On to `O=C(O)[C@H]1CCCNC1`, for which the “activity, negative = inhibition” value is -5.56%.

On to `COc1ccc(Oc2c(C=O)c3ccccc3n2C)cc1`, for which the half-maximal activity concentration (AC50) was 14.1 µM (active).

On to `O=C(Cc1cccs1)N1CCC(c2nc3c(nnn3Cc3ccccc3Cl)c(=O)[nH]2)CC1`, for which the half-maximal activity concentration (AC50) is 6.31 µM (active).

As to `CCc1c(O)c2c(c(O)c1C(C)=O)C(=O)c1c(cc(O)c(C(=O)O)c1C(=O)O)C2=O`, the activity, negative = inhibition was -33.1% [at 11.4 µM].

On to `O=C(Nc1ccccc1N1CCOCC1)c1cnccn1`, for which the AC50 was 4.47 µM (active).

As to `Cc1cc(Cl)ccc1OCC(=O)NCc1ccncc1`, the AC50 is 1.12 µM (active).

Regarding `O=C1[C@H]2CCn3c(=O)n(-c4ccccc4)c(=O)n3[C@H]2[C@H](O)[C@H]2O[C@@H]12`, the activity, negative = inhibition is -2.61% [at 11.4 µM].

As to `CCc1ccc(C(C(=O)NCc2ccc(OC)cc2)N(CCOC)C(=O)Cc2cccs2)cc1` (stereo not drawn), the “activity, negative = inhibition” value is -19.9%.

Regarding `O=c1c(-c2ccccc2)nc2cnc(N3CCOCC3)nc2n1C1CC1`, the concentration at half-maximal activity (AC50) was 3.16 µM (active).

For `O=S(=O)(c1ccccc1)N1CCC[C@@]2(CCN(c3ccncc3)C2)C1`, the “activity, negative = inhibition” value is -29%.

Consider `CCOc1cccc(NC(=O)CSc2nc(C)c3c(c2C#N)CCCC3)c1`, for which the “activity, negative = inhibition” value was 4.92%.

Consider `CCC[C@H](Sc1nc(N)nc2nc[nH]c12)C(=O)O`, for which the “activity, negative = inhibition” value is -9.79% [at 11.4 µM].

For `COc1ccc(/C=N/n2c(-c3cccs3)n[nH]c2=S)cc1`, the concentration at half-maximal activity (AC50) is 0.631 µM (active).

As to `C/C=C\C1=C(CO)C(=O)C2O[C@]2(CC=C(C)C)C1=O` (stereo partly drawn), the activity, negative = inhibition is -6.49% [at 11.4 µM].

For the compound `Cc1ccc(S(=O)(=O)Nc2ccc(=O)n(Cc3ccc(Cl)c(Cl)c3)c2)cc1`, the AC50 is 25.1 µM (active).

For `O=C1[C@H]2[C@H]3[C@H](O)[C@H](O)C/C(=N/OCc4ccccc4)[C@@H]3CC[C@@H]2C(=O)N1Cc1ccc2c(c1)OCO2`, the activity, negative = inhibition is -8.98% [at 11.4 µM].

`O=C(N/N=C/C=C/c1ccc([N+](=O)[O-])cc1)c1cccs1`: the “activity, negative = inhibition” value was -16.7%.

Consider `CCOC(=O)c1nc2sc(C)c(C)c2c(=O)[nH]1`, for which the AC50 was 14.1 µM (active).

Turning to `CCn1c(SCC(=O)c2ccc3ccccc3c2)nnc1-c1cccs1`, the concentration at half-maximal activity (AC50) was 3.55 µM (active).

Turning to `O=C(ON=C1CCN(S(=O)(=O)c2ccccc2)CC1)c1ccccc1`, the “activity, negative = inhibition” value was -2.38%.

On to `O=C(NC1CCCCC1)c1sc(=S)n2c1[nH]c(=O)c1ccccc12`, for which the concentration at half-maximal activity (AC50) is 3.16 µM (active).

Take `NC(=O)NCc1ccc(Cl)cc1`: the “activity, negative = inhibition” value is -7.86%.

`Cc1c(O)c(=O)n(-c2ccccc2)n1C`: the activity, negative = inhibition was -12.4% [at 25.6 µM].

Turning to `Cc1ccc(C(=O)COC(=O)CNC(=O)C(c2ccccc2)c2ccccc2)cc1[N+](=O)[O-]`, the “activity, negative = inhibition” value was -16.2%.

For the compound `O=C(c1cccc(F)c1)N1CCC2(CCN(Cc3nccs3)CC2)CC1`, the AC50 is 1.58 µM (active).

Turning to `CN(C)C[C@H]1CCC2=C(C1=O)C(c1ccc(Cl)c(Cl)c1)C1=C(CC[C@H](CN(C)C)C1=O)O2`, the activity, negative = inhibition is -2.04% [at 2.29 µM].

`Cc1ccc(/C=C/C(=O)N2CC(C)CC(C)C2)o1` (stereo not drawn): the concentration at half-maximal activity (AC50) was 8.91 µM (active).

For the compound `CCCN1C(=O)/C(=C/c2ccc(C)s2)SC1=Nc1ccc(OC)cc1`, the AC50 is 11.2 µM (active).

Regarding `O=C(Nc1ccc(Cl)cc1Cl)c1cccc(N2C(=O)C=CC2=O)c1`, the concentration at half-maximal activity (AC50) was 12.6 µM (active).

Take `CC(C/C=N/NC(=O)COc1cc(Cl)ccc1Cl)c1ccccc1` (stereo not drawn): the concentration at half-maximal activity (AC50) was 0.562 µM (active).

Regarding `CCOC(=O)/C(C#N)=C\c1ccc(OCC(=O)Nc2ccc(C)cc2C)c(OC)c1`, the “activity, negative = inhibition” value is -9.06%.

With `CC1CN(C(=O)CN2C(=O)NC3(CCCCCC3)C2=O)CC(C)O1` (stereo not drawn), the “activity, negative = inhibition” value was -0.466%.

`O=C(N/N=C\c1ccc2c(c1)CCC2)c1ccccc1O`: the concentration at half-maximal activity (AC50) is 2 µM (active).

Turning to `Cc1ccc(CSc2nnc([C@@H]3CCCN3)o2)cc1`, the half-maximal activity concentration (AC50) is 15.8 µM (active).

Take `COc1ccc(NC(C)=O)cc1NC(=O)CN1CCN(CC(=O)Nc2ccccc2Cl)CC1`: the “activity, negative = inhibition” value is -22.7%.

In the case of `COc1ccc(NC(=O)CSc2nc(C)c3c(c2C#N)CCCC3)cc1`, the AC50 was 2.51 µM (active).

As to `COC(=O)c1[nH]c2cc(OC)ccc2c1NC(=O)CCN1CCSCC1`, the concentration at half-maximal activity (AC50) was 1.41 µM (active).

Take `NCCNS(=O)(=O)c1ccc(N)cc1`: the activity, negative = inhibition is -3.44% [at 11.4 µM].

Consider `CC(=O)Nc1ccc(Cc2ccc3[nH]c(=O)cc(C)c3c2)cc1`, for which the activity, negative = inhibition was -17% [at 11.4 µM].

Consider `O=C(O)C[C@H]1OCC=C2C[N@@+]3([O-])CC[C@]45c6ccccc6N[C@@H]4[C@@H]1[C@H]2C[C@H]53`, for which the “activity, negative = inhibition” value is -14.3% [at 2.29 µM].

`N#C/C(=C\c1cc([N+](=O)[O-])c(N2CCCCC2)cc1N1CCCCC1)c1nn(-c2ccccc2)c(N)c1C#N`: the “activity, negative = inhibition” value is -19.8%.

Take `O=C(Nc1ccc(S(=O)(=O)N2CCCCC2)cc1)c1ccc(CN2CCc3ccccc3C2)cc1`: the “activity, negative = inhibition” value was -0.488%.

For the compound `CN(C)C(=O)c1ccc(-c2nccc(-n3ccnc3)n2)cc1`, the AC50 is 15.8 µM (active).

For `O=S(=O)(NCc1cc(-c2ccccc2Cl)no1)c1ccc(Cl)cc1`, the concentration at half-maximal activity (AC50) was 1 µM (active).

`Cc1ccc(/S(C)=N/S(=O)(=O)c2ccc(C)cc2)cc1` (stereo not drawn): the “activity, negative = inhibition” value was -16.1%.

For the compound `O=C1NC(=O)C(c2ccccc2)(c2ccccc2)N1`, the “activity, negative = inhibition” value is -10.8%.

With `CCN(CC)c1nc(Nc2ccccc2)nc(Oc2ccc(C(=O)OC)cc2)n1`, the concentration at half-maximal activity (AC50) is 12.6 µM (active).

In the case of `CC(=O)Oc1ccc(C(c2ccc(OC(C)=O)cc2)c2ccccn2)cc1`, the “activity, negative = inhibition” value is -15.5% [at 25.6 µM].

As for `COC(=O)[C@@H]1C[C@H]1[C@@H](NC(=O)c1cc(C)nn1C)c1ccccc1`, the concentration at half-maximal activity (AC50) was 15.8 µM (active).

For the compound `CO[C@H]1COC(=O)C/C=C\[C@H](C)COC(=O)[C@@H](OCc2ccccc2)/C=C\[C@@H]1C`, the “activity, negative = inhibition” value is -6.26% [at 11.4 µM].
